Molecules are shown by their SMILES. Results filed as inconclusive are left out. A call without a number means that no potency is given here. Active and inactive are the calls of the source. Calls come from the whole dose curve; as a rule, active = well fitted curve in the direction sought with a large enough effect in the repeat runs; inconclusive = weak or mixed curves; inactive = no such curve, though single readings can be large; an effect the other way counts as inactive or inconclusive.

One assay can be described thus: qHTS RealTime-Glo MT Cell Viability Assay in HEK293 cells - 8 hour (AID 1224887). For activity change, negative = cytotoxicity: top concentration of the series differs between compounds. Note: nearly all actives have a fitted effect of over 50% in size. Note: potency is the fitted concentration of half-maximal effect. The settings on record: RealTime-Glo luminescence; series mostly up to 76.8 µM. Summed up: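 Viable HEK293 cells reduce a cell-permeant prosubstrate; the product diffuses out and is consumed by NanoLuc in the medium to give light. Compounds went in after a 5 h incubation and plates were read over the treatment course.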
As for `CN(Cc1ccc(C(C)(C)C)cc1)Cc1cccc2ccccc12`, the Potency result was “inactive”.

As to `CN1CCC(=C2c3ccccc3Sc3ccccc32)CC1`, the Potency result was “inactive”.

On to `Clc1ccc2c(c1)CCc1cccnc1C2=C1CCNCC1`, for which the Potency result was “inactive”.

For `CCOc1ccc(N=Nc2ccc(/C=C/c3ccc(N=Nc4ccc(OCC)cc4)cc3S(=O)(=O)O)c(S(=O)(=O)O)c2)cc1`, the Potency result was “inactive”.

Turning to `COc1cc(C(=O)OCCCN2CCCN(CCCOC(=O)c3cc(OC)c(OC)c(OC)c3)CC2)cc(OC)c1OC`, the Potency is 9.52 µM (active).

With `C/C=C/C(=O)CC`, the activity change, negative = cytotoxicity is 0.36% [at 15.8 µM] (inactive).

As to `CCN(CC)CCNC(=O)c1cc(Br)c(N)cc1OC`, the Potency entry was “inactive”.

For `O=C(O)C(S)C(S)C(=O)O` (configuration not stated), the Potency entry is “inactive”.

Consider `O=[N+]([O-])c1ccc2[nH]ncc2c1`, for which the Potency result was “inactive”.

Regarding `CCCCCCCCCCO[C@@H]1O[C@H](CO)[C@@H](O)[C@H](O)[C@H]1O`, the Potency entry was “inactive”.

For `CN(C)c1ccc(/C=C/c2ccc([N+](=O)[O-])cc2)cc1`, the activity change, negative = cytotoxicity was -2.66% [at 6.97 µM] (inactive).

In the case of `C[N+]1(C)CCC(OC(=O)C(O)(c2ccccc2)C2CCCC2)C1` (configuration not stated), the Potency result was “inactive”.

For `CCO[Si](CCCCl)(OCC)OCC`, the Potency result is “inactive”.

Consider `Nc1ncn([C@H]2C[C@H](O)[C@@H](CO)O2)c(=O)n1`, for which the Potency result is “inactive”.

`O=C1OC(=O)C2C3C=CC(C3)C12` (configuration not stated): the Potency result is “inactive”.

On to `CCCCCCCCO[C@@H]1O[C@H](CO)[C@@H](O)[C@H](O)[C@H]1O`, for which the Potency entry is “inactive”.

Turning to `C/C(=C(\CCOP(=O)(O)O)SC(=O)c1ccccc1)N(C=O)Cc1cnc(C)nc1N`, the activity change, negative = cytotoxicity was 3.68% [at 6.97 µM] (inactive).

Turning to `CCCCOC(=O)CCCCCCCC(=O)OCCCC`, the Potency result was “inactive”.

In the case of `CN1C[C@H]2c3ccccc3Oc3ccc(Cl)cc3[C@@H]2C1`, the Potency entry was “inactive”.

As to `Cc1cc(N)c2cc(NC(=O)Nc3ccc4nc(C)cc(N)c4c3)ccc2n1`, the Potency entry was “inactive”.

For the compound `O=C1CCC(=O)O1`, the Potency result was “inactive”.

On to `O=C(NCCO[N+](=O)[O-])c1cccnc1`, for which the Potency result was “inactive”.

Regarding `CCN(CC)CCOC(=O)C(Cc1cccc2ccccc12)CC1CCCO1` (configuration not stated), the Potency result is “inactive”.

A further assay is described as follows: A CellTox Green Cytotoxicity Assay to monitor cytotoxicity in HEK293 cells - 16 hour (AID 1224888). Note: nearly all actives have a fitted effect of over 35% in size. The settings on record: CellTox Green fluorescence; series mostly up to 76.8 µM. The method, boiled down:
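Fluorescence intensity, read at 0, 8, 16, 24, 32 and 40 h of compound treatment, reflected dye binding to DNA of dead HEK293 cells; compounds (23 nL, DMSO) were added 5 h after plating cells with reagent.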
Consider `CN(Cc1ccc(C(C)(C)C)cc1)Cc1cccc2ccccc12`, for which the Potency entry was “inactive”.

Regarding `COc1ccc(-c2nc3ccc(C4=NNC(=O)CC4C)cc3[nH]2)cc1` (configuration not stated), the Potency entry was “inactive”.

For the compound `CN1CCC(=C2c3ccccc3Sc3ccccc32)CC1`, the Potency result is “inactive”.

On to `CCCCC(=O)OCC(=O)[C@H]1[C@H](C)C[C@H]2[C@@H]3C[C@H](F)C4=CC(=O)C=C[C@]4(C)[C@@]3(F)[C@@H](O)C[C@@]21C`, for which the Potency entry was “inactive”.

Consider `Clc1ccc2c(c1)CCc1cccnc1C2=C1CCNCC1`, for which the Potency result was “inactive”.

As to `CCn1cc(C(=O)O)c(=O)c2cnc(N3CCNCC3)nc21`, the Potency result is “inactive”.

For the compound `CCOc1ccc(N=Nc2ccc(/C=C/c3ccc(N=Nc4ccc(OCC)cc4)cc3S(=O)(=O)O)c(S(=O)(=O)O)c2)cc1`, the Potency entry was “inactive”.

Turning to `COc1cc(C(=O)OCCCN2CCCN(CCCOC(=O)c3cc(OC)c(OC)c(OC)c3)CC2)cc(OC)c1OC`, the Potency result is “inactive”.

As to `NS(=O)(=O)c1ccc(N2CCCCS2(=O)=O)cc1`, the Potency result was “inactive”.

Turning to `CCCCCCCC/C=C\CCCCCCCC(=O)OCC`, the Potency entry is “inactive”.

As to `Nc1cc(C(=O)O)c(O)c(S(=O)(=O)O)c1`, the Potency result is “inactive”.

For the compound `C/C=C/C(=O)CC`, the activity change was 0.377% [at 15.8 µM, hits give high values] (inactive).

In the case of `ClCCOCCOCCCl`, the Potency result is “inactive”.

On to `CCN(CC)CCNC(=O)c1cc(Br)c(N)cc1OC`, for which the Potency result was “inactive”.

With `O=C(O)C(S)C(S)C(=O)O` (configuration not stated), the Potency entry was “inactive”.

With `O=[N+]([O-])c1ccc2[nH]ncc2c1`, the Potency result is “inactive”.

In the case of `CCCCCCCCCCO[C@@H]1O[C@H](CO)[C@@H](O)[C@H](O)[C@H]1O`, the Potency result was “inactive”.

Regarding `CCO[Si](CCCCl)(OCC)OCC`, the Potency entry is “inactive”.

For `Nc1ncn([C@H]2C[C@H](O)[C@@H](CO)O2)c(=O)n1`, the Potency entry was “inactive”.

Take `O=C1OC(=O)C2C3C=CC(C3)C12` (configuration not stated): the Potency entry is “inactive”.

On to `CCCCCCCCO[C@@H]1O[C@H](CO)[C@@H](O)[C@H](O)[C@H]1O`, for which the Potency result is “inactive”.

As for `C/C(=C(\CCOP(=O)(O)O)SC(=O)c1ccccc1)N(C=O)Cc1cnc(C)nc1N`, the activity change is -2.42% [at 6.97 µM, hits give high values] (inactive).

As to `CCN(CC)CCOC(=O)C(c1ccccc1)C1CCCCC1` (configuration not stated), the Potency result is “inactive”.

Take `CCCCOC(=O)CCCCCCCC(=O)OCCCC`: the Potency entry was “inactive”.

For `CN1C[C@H]2c3ccccc3Oc3ccc(Cl)cc3[C@@H]2C1`, the Potency result was “inactive”.

`O=C(O)c1ccccc1Cl`: the Potency result is “inactive”.

For the compound `Cc1cc(N)c2cc(NC(=O)Nc3ccc4nc(C)cc(N)c4c3)ccc2n1`, the Potency entry was “inactive”.

As to `O=C1CCC(=O)O1`, the Potency result is “inactive”.

For `O=C(NCCO[N+](=O)[O-])c1cccnc1`, the Potency entry is “inactive”.

Take `CCN(CC)CCOC(=O)C(Cc1cccc2ccccc12)CC1CCCO1` (configuration not stated): the Potency entry is “inactive”.

As for `CCc1cc(C2=C(C(=O)O)N(c3ccccc3C(F)(F)F)S(=O)(=O)c3ccccc32)cc2c1OCO2`, the Potency result is “inactive”.

The next assay in a line: qHTS RealTime-Glo MT Cell Viability Assay in HepG2 cells - 0 hour (AID 1224889). Note: nearly all actives have a fitted effect of over 50% in size. Note: potency is the fitted concentration of half-maximal effect. To be noted: RealTime-Glo luminescence; series mostly up to 76.8 µM. Summed up:
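Cells + NanoLuc/prosubstrate dispensed (600 cells/well) → 5 h at 37 C/5% CO2 → compounds in DMSO transferred → 40 h incubation at 37 C, luminescence read at 0, 8, 16, 24, 32, 40 h.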
As for `CN(Cc1ccc(C(C)(C)C)cc1)Cc1cccc2ccccc12`, the Potency entry is “inactive”.

With `COc1ccc(-c2nc3ccc(C4=NNC(=O)CC4C)cc3[nH]2)cc1` (configuration not stated), the Potency entry was “inactive”.

For the compound `CCCCC(=O)OCC(=O)[C@H]1[C@H](C)C[C@H]2[C@@H]3C[C@H](F)C4=CC(=O)C=C[C@]4(C)[C@@]3(F)[C@@H](O)C[C@@]21C`, the Potency is 0.952 µM (active).

Consider `Clc1ccc2c(c1)CCc1cccnc1C2=C1CCNCC1`, for which the Potency entry is “inactive”.

On to `CCn1cc(C(=O)O)c(=O)c2cnc(N3CCNCC3)nc21`, for which the Potency entry is “inactive”.

As to `CCOc1ccc(N=Nc2ccc(/C=C/c3ccc(N=Nc4ccc(OCC)cc4)cc3S(=O)(=O)O)c(S(=O)(=O)O)c2)cc1`, the Potency result is “inactive”.

On to `COc1cc(C(=O)OCCCN2CCCN(CCCOC(=O)c3cc(OC)c(OC)c(OC)c3)CC2)cc(OC)c1OC`, for which the Potency result is “inactive”.

In the case of `NS(=O)(=O)c1ccc(N2CCCCS2(=O)=O)cc1`, the Potency result was “inactive”.

Turning to `CCCCCCCC/C=C\CCCCCCCC(=O)OCC`, the Potency entry was “inactive”.

Consider `Nc1cc(C(=O)O)c(O)c(S(=O)(=O)O)c1`, for which the Potency result is “inactive”.

`C/C=C/C(=O)CC`: the activity change, negative = cytotoxicity was 4.66% [at 15.8 µM] (inactive).

As for `ClCCOCCOCCCl`, the Potency result is “inactive”.

Turning to `CCN(CC)CCNC(=O)c1cc(Br)c(N)cc1OC`, the Potency entry is “inactive”.

With `O=C(O)C(S)C(S)C(=O)O` (configuration not stated), the Potency entry is “inactive”.

Consider `O=[N+]([O-])c1ccc2[nH]ncc2c1`, for which the Potency entry is “inactive”.

Regarding `CCCCCCCCCCO[C@@H]1O[C@H](CO)[C@@H](O)[C@H](O)[C@H]1O`, the Potency entry is “inactive”.

`CCCCCCCCCCCCCCCCCCOS(=O)(=O)O`: the Potency entry was “inactive”.

For the compound `CN(C)c1ccc(/C=C/c2ccc([N+](=O)[O-])cc2)cc1`, the activity change, negative = cytotoxicity is -8.4% [at 6.97 µM] (inactive).

As for `C[N+]1(C)CCC(OC(=O)C(O)(c2ccccc2)C2CCCC2)C1` (configuration not stated), the Potency result is “inactive”.

As for `CCO[Si](CCCCl)(OCC)OCC`, the Potency entry was “inactive”.

As to `Nc1ncn([C@H]2C[C@H](O)[C@@H](CO)O2)c(=O)n1`, the Potency result is “inactive”.

On to `O=C1OC(=O)C2C3C=CC(C3)C12` (configuration not stated), for which the Potency entry was “inactive”.

Take `CCCCCCCCO[C@@H]1O[C@H](CO)[C@@H](O)[C@H](O)[C@H]1O`: the Potency result was “inactive”.

For the compound `C/C(=C(\CCOP(=O)(O)O)SC(=O)c1ccccc1)N(C=O)Cc1cnc(C)nc1N`, the activity change, negative = cytotoxicity is 4.53% [at 6.97 µM] (inactive).

Consider `CCN(CC)CCOC(=O)C(c1ccccc1)C1CCCCC1` (configuration not stated), for which the Potency result is “inactive”.

As to `CCCCOC(=O)CCCCCCCC(=O)OCCCC`, the Potency result was “inactive”.

For `O=C(O)c1ccccc1Cl`, the Potency entry was “inactive”.

Take `Cc1cc(N)c2cc(NC(=O)Nc3ccc4nc(C)cc(N)c4c3)ccc2n1`: the Potency entry is “inactive”.

For `O=C1CCC(=O)O1`, the Potency result is “inactive”.

In the case of `O=C(NCCO[N+](=O)[O-])c1cccnc1`, the Potency entry was “inactive”.

As for `CCN(CC)CCOC(=O)C(Cc1cccc2ccccc12)CC1CCCO1` (configuration not stated), the Potency entry was “inactive”.

`C[C@H](CCC(=O)O)[C@H]1CC[C@H]2[C@@H]3CC[C@@H]4C[C@H](O)CC[C@]4(C)[C@H]3C[C@H](O)[C@]12C`: the Potency entry was “inactive”.

With `CCc1cc(C2=C(C(=O)O)N(c3ccccc3C(F)(F)F)S(=O)(=O)c3ccccc32)cc2c1OCO2`, the Potency was 24.3 µM (active).

(Values after PubChem BioAssay (Tox21).)
